Over roughly 1,600 compounds, “Hit score” has its median near 0.13; the highest 2% begin near 0.46. For the sample, the highest values were picked, then their nearest neighbours and some compounds at random.

The assay deals with SARS-CoV-2. Put plainly: Antiviral activity against SARS-CoV-2 (USA-WA1/2020 strain) measured by imaging in HRCE cells at MOI 0.4 after 96 hrs (reported as hit score from 0-1 for on-disease vs off-disease activity: scores >0.6 considered hits). In kind it is functional, Homo sapiens.
`O=[N+]([O-])/N=C1\NCCN1Cc1ccc(Cl)nc1` [IMIDACLOPRID] returned a Hit score of 0.158.
The molecule `COc1ccc(C(=O)N2CCN(c3ccc4c(c3)CCC(=O)N4)CC2)cc1OC` [VESNARINONE] registered a Hit score of 0.09463.
Turning to `COc1cc2c(Oc3ccc4[nH]c(C)cc4c3F)ccnc2cc1OCC1(N)CC1` [CATEQUENTINIB], the Hit score is 0.165.
Turning to `O=C(Nc1c(Cl)cncc1Cl)c1ccc(OC(F)F)c(OCC2CC2)c1` [ROFLUMILAST], the Hit score is 0.1334.
In turn, `CCN(CC)C(=O)Nc1ccc(OCC(O)CNC(C)(C)C)c(C(C)=O)c1` (stereo not given) [CELIPROLOL] displayed a Hit score of 0.5089.
Consider `C=CC(=O)Nc1cccc(Oc2nc(Nc3ccc(N4CCN(C)CC4)cc3)nc3ccsc23)c1` [OLMUTINIB], for which the Hit score is listed as 0.2407.
Take `CC(C)(C)C(=O)OCC(=O)[C@H]1CC[C@H]2[C@@H]3CCC4=CC(=O)CC[C@]4(C)[C@H]3CC[C@]12C` [DESOXYCORTICOSTERONE PIVALATE]: the Hit score was 0.2223.
For `C[C@H](O)[C@H](O)[C@H]1CNc2nc(N)[nH]c(=O)c2N1` [SAPROPTERIN], the Hit score was 0.04545.
In turn, `C=C1c2c(Cl)ccc(O)c2C(=O)C2=C(O)[C@]3(O)C(=O)C(C(N)=O)=C(O)[C@@H](N(C)C)[C@@H]3[C@@H](O)[C@H]12.O=C(O)c1cc(S(=O)(=O)O)ccc1O` [MECLOCYCLINE SULFOSALICYLATE] gave a Hit score of 0.1338.
Molecule `CO/N=C(\C(=O)N[C@@H]1C(=O)N2C(C(=O)[O-])=C(C[n+]3cccc4c3CCC4)CS[C@H]12)c1csc(N)n1` [CEFPIROME] yielded a Hit score of 0.1204.
To `O=C(O)c1ccccc1C(=O)Nc1ccc(S(=O)(=O)Nc2nccs2)cc1` [PHTHALYLSULFATHIAZOLE] belongs 0.0541; to `Cc1c(O)cccc1C(=O)N[C@@H](CSc1ccccc1)[C@H](O)CN1C[C@H]2CCCC[C@H]2C[C@H]1C(=O)NC(C)(C)C`, 0.1621.
For the molecule `CC(C)CN(C[C@@H](O)[C@H](Cc1ccccc1)NC(=O)O[C@H]1CO[C@H]2OCC[C@H]21)S(=O)(=O)c1ccc(N)cc1`, the Hit score turned out to be 0.38.
The molecule `CN1CC(=O)N2[C@H](c3ccc4c(c3)OCO4)c3[nH]c4ccccc4c3C[C@@H]2C1=O` showed a Hit score of 0.2898.
To `COc1ccc(NC(=O)c2ccc(C(=N)N(C)C)cc2)c(C(=O)Nc2ccc(Cl)cn2)c1` [BETRIXABAN] belongs 0.004778.
`COc1cc(C)c2c(Oc3cccc(C(F)(F)F)c3)c(OC)cc(NC(C)CCCN)c2n1.O=C(O)CCC(=O)O` (stereo not given) [TAFENOQUINE SUCCINATE] returned a Hit score of 0.101.
To `CC[C@@H]1/C=C(\C)C[C@H](C)C[C@H](OC)[C@H]2O[C@@](O)(C(=O)C(=O)N3CCCC[C@H]3C(=O)O[C@H](/C(C)=C/[C@@H]3CC[C@H](Cl)[C@H](OC)C3)[C@H](C)[C@@H](O)CC1=O)[C@H](C)C[C@@H]2OC` [PIMECROLIMUS] belongs 0.2951; to `CC1(C)O[C@@H]2[C@@H](CO[C@@]3(COS(N)(=O)=O)OC(C)(C)O[C@@H]23)O1` [TOPIRAMATE], 0.1748.
As for `CCOc1nc2cccc(C(=O)O)c2n1Cc1ccc(-c2ccccc2-c2noc(=O)[nH]2)cc1` [AZILSARTAN], the Hit score turned out to be 0.1513.
On to `CC[C@]1(O)C[C@@H]2CN(CCc3c([nH]c4ccccc34)[C@@](C(=O)OC)(c3cc4c(cc3OC)N(C)[C@H]3[C@@](O)(C(=O)OC)[C@H](OC(C)=O)[C@]5(CC)C=CCN6CC[C@]43[C@@H]65)C2)C1` [VINBLASTINE], for which the Hit score is given as 0.2235.
The result for `C[C@]12CC[C@H](O)CC1=CC[C@@H]1[C@@H]2CC[C@]2(C)C(c3cccnc3)=CC[C@@H]12` [ABIRATERONE] reads 0.3975; that for `O=C(O)c1cccc(-c2noc(-c3ccccc3F)n2)c1`, 0.2151; that for `CC1(C)S[C@@H]2[C@H](NC(=O)[C@H](NC(=O)N3CCN(S(C)(=O)=O)C3=O)c3ccccc3)C(=O)N2[C@H]1C(=O)O` [MEZLOCILLIN], 0.1621.
The result for `CC(C)NC[C@H](O)COc1ccc(CCOCC2CC2)cc1` [LEVOBETAXOLOL] reads 0.4949; that for `CC(C)/N=c1\cc2n(-c3ccc(Cl)cc3)c3ccccc3nc-2cc1Nc1ccc(Cl)cc1` [CLOFAZIMINE], 0.5936; that for `C[C@]12C=CC(=O)N[C@@H]1CC[C@@H]1[C@@H]2CC[C@]2(C)[C@@H](C(=O)Nc3cc(C(F)(F)F)ccc3C(F)(F)F)CC[C@@H]12` [DUTASTERIDE], 0.3162.
In turn, `CC(C)(C)NCC(O)COc1cc(Cl)ccc1Cl` (stereo not drawn) [CLORANOLOL] yielded a Hit score of 0.4962.
Consider `N#C[C@@]1(c2ccc3c(N)ncnn23)O[C@H](CO)[C@@H](O)[C@H]1O` [GS-441524], for which the Hit score came out at 0.865.
Consider `CC(C)(C)NCC(O)c1ccccc1Cl` (stereo not drawn) [TULOBUTEROL], for which the Hit score was -0.01366.
On to `Cc1c(Cl)c(C)[n+]([O-])c(Cl)c1-c1noc(-c2cc(O)c(O)c([N+](=O)[O-])c2)n1` [OPICAPONE], for which the Hit score was determined as -0.07412.
`CC(C)NCC(O)COc1ccc(CCOCC2CC2)cc1` (stereo not given) [BETAXOLOL] gave a Hit score of 0.2742.
For `CO[C@H]1C[C@@H]2CC[C@@H](C)[C@@](O)(O2)C(=O)C(=O)N2CCCC[C@H]2C(=O)O[C@H]([C@H](C)C[C@@H]2CC[C@H](n3cnnn3)[C@H](OC)C2)CC(=O)[C@H](C)/C=C(\C)[C@@H](O)[C@@H](OC)C(=O)[C@H](C)C[C@H](C)/C=C/C=C/C=C/1C` [ZOTAROLIMUS], the Hit score worked out at 0.6315.
In turn, `CCCCC(F)(F)[C@@]1(O)CC[C@H]2[C@@H](CC(=O)[C@@H]2CCCCCCC(=O)O)O1` [LUBIPROSTONE] had a Hit score of 0.08446.
Molecule `CC(C)(C)NCC(O)c1cc(Cl)c(N)c(C(F)(F)F)c1` (stereo not drawn) [MABUTEROL] returned a Hit score of -0.1589.
The result for `C#Cc1cccc(Nc2ncnc3cc4c(cc23)OCCOCCOCCO4)c1` [ICOTINIB] reads 0.1043; that for `CCC(C)(C)C(=O)O[C@H]1C[C@@H](C)C=C2C=C[C@H](C)[C@H](CC[C@@H]3C[C@@H](O)CC(=O)O3)[C@H]21` [SIMVASTATIN], 0.1206; that for `CC1(C)S[C@@H]2[C@H](NC(=O)COc3ccccc3)C(=O)N2[C@H]1C(=O)O` [PENICILLIN V], 0.002553.
`COc1cccc(N2CCN(C3=Nc4c(F)cccc4[C@H](CC(=O)O)N3c3cc(C(F)(F)F)ccc3OC)CC2)c1` [LETERMOVIR] showed a Hit score of 0.3651.
For `COc1cc2nccc(Oc3ccc(NC(=O)Nc4cc(C)on4)c(Cl)c3)c2cc1OC` [TIVOZANIB], the Hit score was 0.1611.
The result for `CN(C)C(=O)c1cc2cnc(Nc3ccc(N4CCNCC4)cn3)nc2n1C1CCCC1` [RIBOCICLIB] reads 0.1227.
The result for `CCc1cc(/C(C)=N/OCc2ccc(C3CCCCC3)c(C(F)(F)F)c2)ccc1CN1CC(C(=O)O)C1` [SIPONIMOD] reads -0.1293.
With `Cc1nccn1CCC(C(N)=O)(c1ccccc1)c1ccccc1` [IMIDAFENACIN], the Hit score was 0.008612.
The result for `CC[C@H](Nc1ncnc2[nH]cnc12)c1nc2cccc(F)c2c(=O)n1-c1ccccc1` [IDELALISIB] reads 0.4259; that for `CC[C@]1(O)C[C@H]2CN(CCc3c([nH]c4ccccc34)[C@@](C(=O)OC)(c3cc4c(cc3OC)N(C=O)[C@H]3[C@@](O)(C(=O)OC)[C@H](OC(C)=O)[C@]5(CC)C=CCN6CC[C@]43[C@@H]65)C2)C1` [VINCRISTINE], 0.4904.
On to `Cc1ccc(Cl)c(OCC(O)CNC(C)(C)C)c1` (stereo not drawn) [BUPRANOLOL], for which the Hit score was determined as 0.4669.
`CC(C)(CO)c1cc2cc(NC(=O)C3(c4ccc5c(c4)OC(F)(F)O5)CC3)c(F)cc2n1C[C@@H](O)CO` [TEZACAFTOR] returned a Hit score of 0.1873.
`C#C[C@]1(O)CC[C@H]2[C@@H]3CCC4=CC(=O)CC[C@@H]4[C@H]3CC[C@@]21C` [NORETHINDRONE] registered a Hit score of 0.1388.
To `O=C(O[C@H]1C[C@H]2CC[C@@H](C1)[N+]21CCCC1)C(O)(c1ccccc1)c1ccccc1` [TROSPIUM] belongs 0.08693; to `C=CC[C@@H]1/C=C(\C)C[C@H](C)C[C@H](OC)[C@H]2O[C@@](O)(C(=O)C(=O)N3CCCC[C@H]3C(=O)O[C@H](/C(C)=C/[C@@H]3CC[C@@H](O)[C@H](OC)C3)[C@H](C)[C@@H](O)CC1=O)[C@H](C)C[C@@H]2OC` [TACROLIMUS ANHYDROUS], 0.3285; to `O=C(O)CCC/C=C\CC1C(O)CC(O)C1/C=C/C(O)COc1cccc(Cl)c1` (stereo not drawn) [CLOPROSTENOL], -0.03107.
In turn, `COC(=O)C[C@](O)(CCC(C)(C)O)C(=O)O[C@@H]1C(OC)=C[C@]23CCCN2CCc2cc4c(cc2[C@H]13)OCO4` [HARRINGTONINE] showed a Hit score of 0.07403.
Consider `CCCCCCC(=O)O[C@H]1CC[C@H]2[C@@H]3CCC4=CC(=O)CC[C@]4(C)[C@H]3CC[C@]12C` [TESTOSTERONE ENANTHATE], for which the Hit score is listed as 0.1237.
`CN(C(=O)C(Cl)Cl)c1ccc(O)cc1` [DILOXANIDE]: the Hit score is given as -0.0329.
On to `Cn1cnc2c(F)c(Nc3ccc(Br)cc3F)c(C(=O)NOCCO)cc21` [BINIMETINIB], for which the Hit score is on record as 0.0233.
`O=C(O)COCCN1CCN([C@H](c2ccccc2)c2ccc(Cl)cc2)CC1` [LEVOCETIRIZINE] returned a Hit score of -0.05445.
On to `COc1ccc2c(O[C@@H]3C[C@H]4C(=O)N[C@]5(C(=O)NS(=O)(=O)C6CC6)C[C@H]5/C=C\CCCCN(C)C(=O)[C@@H]4C3)cc(-c3nc(C(C)C)cs3)nc2c1C`, for which the Hit score is listed as 0.1824.
For the molecule `Cl.OC(CNCC(O)C1CCc2cc(F)ccc2O1)C1CCc2cc(F)ccc2O1` (stereo not given) [NEBIVOLOL HYDROCHLORIDE], the Hit score amounted to 0.4783.
The result for `O=P(O)(O)C(Sc1ccc(Cl)cc1)P(=O)(O)O` [TILUDRONIC ACID] reads 0.04613; that for `CNC(=O)c1cccc(NC(=O)N2CCC(Oc3ccccc3Cl)CC2)c1`, 0.1005; that for `C/C=C/C[C@@H](C)[C@@H](O)[C@H]1C(=O)N[C@@H](CC)C(=O)N(C)CC(=O)N(C)[C@@H](CC(C)C)C(=O)N[C@@H](C(C)C)C(=O)N(C)[C@@H](CC(C)C)C(=O)N[C@@H](C)C(=O)N[C@H](C)C(=O)N(C)[C@@H](CC(C)C)C(=O)N(C)[C@@H](CC(C)C)C(=O)N(C)[C@@H](C(C)C)C(=O)N1C` [CYCLOSPORINE], 0.07198.
On to `CCCCCCOC(=O)CCC(=O)CN` [HEXAMINOLEVULINATE], for which the Hit score was determined as 0.1128.
Consider `NCCCC[C@H](N)C(=O)O.N[C@@H](CSCC(=O)O)C(=O)O.O`, for which the Hit score was found to be 0.1749.
The molecule `CC(=O)O[C@H]1C[C@@H]2CC[C@@H]3[C@H](CC[C@@]4(C)[C@H]3C[C@H]([N+]3(C)CCCCC3)[C@@H]4OC(C)=O)[C@@]2(C)C[C@@H]1[N+]1(C)CCCCC1` [PANCURONIUM] registered a Hit score of 0.09762.
The molecule `CC[C@]12CCCN3CCc4c(n(c5ccccc45)C(=O)C1)[C@@H]32` [VINBURNINE] came in with a Hit score of 0.1621.
The molecule `CC(C)(C)NC[C@H](O)COc1nsnc1N1CCOCC1` [TIMOLOL] showed a Hit score of 0.174.

Values taken from ChEMBL document CHEMBL4303122, “Identification of potential treatments for COVID-19 through artificial intelligence-enabled phenomic analysis of human cells infected with SARS-CoV-2” (2020).
